From the supplement of paper PMC9694430

Legend:
Test in all cases: thermal shift delta Tm vs DMSO control; higher = stronger stabilization (binding)
Conditions in all cases: 12.5 µM; protein concentration 2 µM
LOC_OS01G01410-cb001 = test system: LOC_OS01G01410-cb001
In short: (§1)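 Rice kinase domain constructs were expressed in E. coli, purified, and tested by differential scanning fluorimetry with compound added in DMSO. Each well of a 96-well plate held 19.5 μl of 2 μM kinase in 100 mM potassium phosphate pH 7.5, 150 mM NaCl, 10% glycerol and 5 × SYPRO Orange, and fluorescence was read from 25°C to 95°C at 0.05°C/s. The melting temperature shift is the mean of triplicates, taken against protein with DMSO alone after Boltzmann fitting.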

LOC_OS01G02750-cb003 = test system: LOC_OS01G02750-cb003
In short: as §1

LOC_OS01G10900-cb004 = test system: LOC_OS01G10900-cb004
In short: as §1

LOC_OS01G13800-cb001 = test system: LOC_OS01G13800-cb001
In short: as §1

LOC_OS01G14860-cb001 = test system: LOC_OS01G14860-cb001
In short: as §1

LOC_OS01G21960-cb002 = test system: LOC_OS01G21960-cb002
In short: as §1

LOC_OS01G39600-cb002 = test system: LOC_OS01G39600-cb002
In short: as §1

LOC_OS01G48390-cb002 = test system: LOC_OS01G48390-cb002
In short: as §1

LOC_OS01G51400-cb002 = test system: LOC_OS01G51400-cb002
In short: as §1

LOC_OS01G52050-cb004 = test system: T1, LOC_OS01G52050-cb004
T1 sequence (whole entry): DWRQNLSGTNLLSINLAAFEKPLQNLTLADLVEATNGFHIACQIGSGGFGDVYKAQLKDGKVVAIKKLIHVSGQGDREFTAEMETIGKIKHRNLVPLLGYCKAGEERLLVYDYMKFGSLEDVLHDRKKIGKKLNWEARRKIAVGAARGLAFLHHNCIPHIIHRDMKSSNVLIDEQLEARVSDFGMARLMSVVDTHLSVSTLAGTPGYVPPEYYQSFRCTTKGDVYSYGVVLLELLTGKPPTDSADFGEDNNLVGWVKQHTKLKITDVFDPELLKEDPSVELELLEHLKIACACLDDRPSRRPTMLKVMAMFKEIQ
In short: as §1

LOC_OS01G57100-cb003 = test system: LOC_OS01G57100-cb003
In short: as §1

LOC_OS01G60330-cb001 = test system: LOC_OS01G60330-cb001
In short: as §1

LOC_OS01G60700-cb002 = test system: LOC_OS01G60700-cb002
In short: as §1

LOC_OS01G63280-cb003 = test system: LOC_OS01G63280-cb003
In short: as §1

LOC_OS01G67340-cb003 = test system: LOC_OS01G67340-cb003
In short: as §1

LOC_OS01G70970-cb002 = test system: LOC_OS01G70970-cb002
In short: as §1

LOC_OS02G07810-cb001 = test system: LOC_OS02G07810-cb001
In short: as §1

LOC_OS02G08530-cb003 = test system: LOC_OS02G08530-cb003
In short: as §1

LOC_OS02G14120-cb001 = test system: LOC_OS02G14120-cb001
In short: as §1

LOC_OS02G17970-cb001 = test system: LOC_OS02G17970-cb001
In short: as §1

SMILES	thermal shift delta Tm (LOC_OS01G01410-cb001) [°C]	thermal shift delta Tm (LOC_OS01G02750-cb003) [°C]	thermal shift delta Tm (LOC_OS01G10900-cb004) [°C]	thermal shift delta Tm (LOC_OS01G13800-cb001) [°C]	thermal shift delta Tm (LOC_OS01G14860-cb001) [°C]	thermal shift delta Tm (LOC_OS01G21960-cb002) [°C]	thermal shift delta Tm (LOC_OS01G39600-cb002) [°C]	thermal shift delta Tm (LOC_OS01G48390-cb002) [°C]	thermal shift delta Tm (LOC_OS01G51400-cb002) [°C]	thermal shift delta Tm (LOC_OS01G52050-cb004) [°C]	thermal shift delta Tm (LOC_OS01G57100-cb003) [°C]	thermal shift delta Tm (LOC_OS01G60330-cb001) [°C]	thermal shift delta Tm (LOC_OS01G60700-cb002) [°C]	thermal shift delta Tm (LOC_OS01G63280-cb003) [°C]	thermal shift delta Tm (LOC_OS01G67340-cb003) [°C]	thermal shift delta Tm (LOC_OS01G70970-cb002) [°C]	thermal shift delta Tm (LOC_OS02G07810-cb001) [°C]	thermal shift delta Tm (LOC_OS02G08530-cb003) [°C]	thermal shift delta Tm (LOC_OS02G14120-cb001) [°C]	thermal shift delta Tm (LOC_OS02G17970-cb001) [°C]
Oc1cc(O)cc(/C=C/c2ccc(O)c(O)c2)c1 [Piceatannol]	1.39	1.52	0.74	1	1.02	-0.47	1.51	1.02	0.39	1.1	-0.61	1.29	1.12	1.07	0.13	0.59	1.77	1.3	0.89	1.38
COc1ccc(-c2cc3nccn3c(Nc3ncccc3C(N)=O)n2)cc1OC	1.05	1.45	1.83	0.09	6.47	2.98	0.18	1.07	0.17	2.44	0.13	1.34	1.05	1.03	0.74	0.22	0.81	3.01	3.03	0.79
COc1cc2ncnc(Nc3cccc(Cl)c3F)c2cc1OC(=O)N1CCN(C)C[C@H]1C	0.74	0.31	0.52	-0.2	0.07	0.37	-0.74	0.45	0.35	-0.17	1.43	1.34	0.77	0.24	0.62	0.55	0.42	0.94	0.64	0.79
COc1cc(N2CCC(N3CCN(C)CC3)CC2)ccc1Nc1ncnc(Nc2ccccc2S(=O)(=O)C(C)C)n1	0.27	1.86	0.08	-0.11	0.33	0.28	0.25	0.94	0.37	0.61	1.39	0.48	0.92	0.72	0.5	0.84	0.26	1.76	3.1	0.11
Cc1cc2c(F)c(Oc3ncnn4cc(OC[C@@H](C)OC(=O)[C@H](C)N)c(C)c34)ccc2[nH]1	1.74	0.78	0.61	0.4	0.52	0.54	0.75	0.96	-0.47	-0.05	2.01	2.03	1.53	0.53	0.06	0.49	0.41	0.78	0.99	0.23
Cc1cccc(Nc2nc(NC3CCCCC3N)ncc2C(N)=O)c1 (stereo not given)	0.04	1.48	0.43	-0.24	1.5	1.75	0.32	0.09	0.29	6.64	2.09	1.38	1.44	0.64	2.38	2.39	-0.08	4.25	4.75	0.86
